Test results as given in PubChem BioAssay AID1159580 (chemical genetic matrix, 2015).
Out of some 5,500 compounds screened, about 2,000 (36%) were called active. About 18% were inconclusive and are not listed. No stated cut-off is given here; in the data, active means normalized growth mostly below about 0.91 (no sharp cut-off); inconclusive means no clear call, values can overlap the other calls; inactive means mostly above about 0.92. The list shows a part of the results.

Test: chemical genetic growth profiling, strain panel (AID 1159580);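 further: tested at 20 µM; growth read once vehicle control cultures reached saturation at 30 °C; 1 = growth at the plate median or of vehicle wells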
Details: growth OD

Measured: normalized growth

CCC/C=C/C=C/[C@@H]1C[C@@H](O)[C@@H](O)C(=O)[C@H]1C=O
inactive: S. cerevisiae deletion strains, locus YBR021W, strain FUR4, stronger effect = lower value 1.01 | S. cerevisiae deletion strains, locus YBR229C, strain ROT2, stronger effect = lower value 0.992 | S. cerevisiae deletion strains, locus YCL029C, strain bik1, stronger effect = lower value 0.98 | S. cerevisiae deletion strains, locus YDL035C, strain GPR1, stronger effect = lower value 1 | S. cerevisiae deletion strains, locus YDL074C, strain BRE1, stronger effect = lower value 1.01 | S. cerevisiae deletion strains, locus YDL101C, strain DUN1, stronger effect = lower value 0.994 | S. cerevisiae deletion strains, locus YDL192W, strain arf1, stronger effect = lower value 0.949 | S. cerevisiae deletion strains, locus YDR101C, strain arx1, stronger effect = lower value 0.978 | S. cerevisiae deletion strains, locus YDR162C, strain NBP2, stronger effect = lower value 0.982 | S. cerevisiae deletion strains, locus YDR318W, strain mcm21, stronger effect = lower value 0.959 | S. cerevisiae deletion strains, locus YDR388W, stronger effect = lower value 0.955 | S. cerevisiae deletion strains, locus YDR502C, strain sam2, stronger effect = lower value 0.976 | S. cerevisiae deletion strains, locus YEL061C, strain CIN8, stronger effect = lower value 0.984 | S. cerevisiae deletion strains, locus YER110C, stronger effect = lower value 0.999 | S. cerevisiae deletion strains, locus YER155C, strain BEM2, stronger effect = lower value 0.955 | S. cerevisiae deletion strains, locus YER167W, strain BCK2, stronger effect = lower value 0.976 | S. cerevisiae deletion strains, locus YGL078C, strain dbp3, stronger effect = lower value 0.94 | S. cerevisiae deletion strains, locus YGL086W, strain mad1, stronger effect = lower value 0.976 | S. cerevisiae deletion strains, locus YGL248W, strain PDE1, stronger effect = lower value 1 | S. cerevisiae deletion strains, locus YGR135W, strain pre9, stronger effect = lower value 0.988 | S. cerevisiae deletion strains, locus YGR252W, strain gcn5, stronger effect = lower value 1.16 | S. cerevisiae deletion strains, locus YHR030C, strain SLT2, stronger effect = lower value 0.978 | S. cerevisiae deletion strains, locus YHR079C, strain IRE1 (second series), stronger effect = lower value 0.981 | S. cerevisiae deletion strains, locus YHR094C, strain hxt1, stronger effect = lower value 0.97 | S. cerevisiae deletion strains, locus YHR129C, strain ARP1, stronger effect = lower value 0.99 | S. cerevisiae deletion strains, locus YHR200W, strain rpn10, stronger effect = lower value 0.972 | S. cerevisiae deletion strains, locus YIL066C, strain RNR3, stronger effect = lower value 0.971 | S. cerevisiae deletion strains, locus YIL073C, strain SPO22, stronger effect = lower value 1.03 | S. cerevisiae deletion strains, locus YIR030C, strain dcg1, stronger effect = lower value 0.975 | S. cerevisiae deletion strains, locus YJL095W, strain BCK1, stronger effect = lower value 1.03 | S. cerevisiae deletion strains, locus YJL134W, strain LCB3, stronger effect = lower value 0.947 | S. cerevisiae deletion strains, locus YJL168C, strain set2, stronger effect = lower value 0.973 | S. cerevisiae deletion strains, locus YJL187C, strain SWE1 (second series), stronger effect = lower value 1.03 | S. cerevisiae deletion strains, locus YJR043C, strain POL32, stronger effect = lower value 0.99 | S. cerevisiae deletion strains, locus YJR075W, strain HOC1, stronger effect = lower value 0.977 | S. cerevisiae deletion strains, locus YKL190W, strain CNB1, stronger effect = lower value 0.964 | S. cerevisiae deletion strains, locus YKR001C, strain vps1, stronger effect = lower value 0.901 | S. cerevisiae deletion strains, locus YLR058C, strain SHM2, stronger effect = lower value 0.99 | S. cerevisiae deletion strains, locus YLR102C, strain apc9, stronger effect = lower value 0.983 | S. cerevisiae deletion strains, locus YLR330W, strain CHS5, stronger effect = lower value 0.946 | S. cerevisiae deletion strains, locus YLR342W, strain FKS1 (second series), stronger effect = lower value 0.948 | S. cerevisiae deletion strains, locus YLR371W, strain rom2, stronger effect = lower value 0.978 | S. cerevisiae deletion strains, locus YLR418C, strain cdc73, stronger effect = lower value 0.999 | S. cerevisiae deletion strains, locus YML016C, strain PPZ1, stronger effect = lower value 0.986 | S. cerevisiae deletion strains, locus YML032C, strain rad52, stronger effect = lower value 0.954 | S. cerevisiae deletion strains, locus YML124C, strain tub3, stronger effect = lower value 0.991 | S. cerevisiae deletion strains, locus YMR078C, strain ctf18, stronger effect = lower value 0.973 | S. cerevisiae deletion strains, locus YMR223W, strain ubp8, stronger effect = lower value 0.929 | S. cerevisiae deletion strains, locus YMR263W, strain SAP30, stronger effect = lower value 0.992 | S. cerevisiae deletion strains, locus YMR307W, strain GAS1, stronger effect = lower value 1.04 | S. cerevisiae deletion strains, locus YNL067W, strain RPL9B, stronger effect = lower value 0.986 | S. cerevisiae deletion strains, locus YNL153C, strain GIM3, stronger effect = lower value 1.01 | S. cerevisiae deletion strains, locus YNL233W, strain BNI4, stronger effect = lower value 0.973 | S. cerevisiae deletion strains, locus YNL307C, strain MCK1, stronger effect = lower value 0.954 | S. cerevisiae deletion strains, locus YNL322C, strain KRE1, stronger effect = lower value 0.984 | S. cerevisiae deletion strains, locus YOL012C, strain htz1 0.336 | S. cerevisiae deletion strains, locus YOL147C, strain pex11, stronger effect = lower value 0.986 | S. cerevisiae deletion strains, locus YOR061W, strain CKA2, stronger effect = lower value 0.986 | S. cerevisiae deletion strains, locus YOR069W, strain VPS5, stronger effect = lower value 0.979 | S. cerevisiae deletion strains, locus YOR136W, strain idh2, stronger effect = lower value 0.996 | S. cerevisiae deletion strains, locus YOR144C, strain elg1, stronger effect = lower value 0.982 | S. cerevisiae deletion strains, locus YOR184W, strain ser1, stronger effect = lower value 0.938 | S. cerevisiae deletion strains, locus YOR316C, strain cot1, stronger effect = lower value 0.979 | S. cerevisiae deletion strains, locus YPR119W, strain clb2, stronger effect = lower value 0.971 | S. cerevisiae deletion strains, locus YPR163C, strain tif3, stronger effect = lower value 0.983 | S. cerevisiae deletion strains, locus YPR167C, strain met16, stronger effect = lower value 0.979 | S. cerevisiae deletion strains, strain wtn01, stronger effect = lower value 0.973 | S. cerevisiae strains, strain wild type, stronger effect = lower value 0.971
active: S. cerevisiae deletion strains, locus YDL185W, strain tfp1, stronger effect = lower value 0.0596 | S. cerevisiae deletion strains, locus YIL125W, strain kgd1, stronger effect = lower value 0.853 | S. cerevisiae deletion strains, locus YKL009W, strain mrt4, stronger effect = lower value 0.76 | S. cerevisiae deletion strains, locus YKL068W, stronger effect = lower value 0.928 | S. cerevisiae deletion strains, locus YKL085W, strain MDH1 (second series), stronger effect = lower value 0.88 | S. cerevisiae deletion strains, locus YKL085W, strain MDH1, stronger effect = lower value 0.88 | S. cerevisiae deletion strains, locus YLR039C, strain RIC1, stronger effect = lower value 0.496 | S. cerevisiae deletion strains, locus YLR262C, strain YPT6, stronger effect = lower value 0.504 | S. cerevisiae deletion strains, locus YLR268W, strain sec22, stronger effect = lower value 0.829 | S. cerevisiae deletion strains, locus YNL250W, strain rad50, stronger effect = lower value 0.821 | S. cerevisiae deletion strains, locus YNL271C, strain bni1, stronger effect = lower value 0.732 | S. cerevisiae deletion strains, locus YNL298W, strain CLA4, stronger effect = lower value 0.901 | S. cerevisiae deletion strains, locus YNR052C, strain pop2, stronger effect = lower value 0.907 | S. cerevisiae deletion strains, locus YOL006C, strain TOP1, stronger effect = lower value 0.52 | S. cerevisiae deletion strains, locus YPR141C, strain kar3, stronger effect = lower value 0.804
